GLP1R ag = agonists of human GLP-1 receptor; Potency, µM (series often up to 45.6 µM), most hits filed as activators; 380,000 compounds, 0.007% hits; HEK293 GLP-1R CRE-luciferase, luminescence, 4-6 h; cells express a hypersensitive GLP-1R form; P43220; AID 624172
Target sequence (P43220 whole entry, looked up): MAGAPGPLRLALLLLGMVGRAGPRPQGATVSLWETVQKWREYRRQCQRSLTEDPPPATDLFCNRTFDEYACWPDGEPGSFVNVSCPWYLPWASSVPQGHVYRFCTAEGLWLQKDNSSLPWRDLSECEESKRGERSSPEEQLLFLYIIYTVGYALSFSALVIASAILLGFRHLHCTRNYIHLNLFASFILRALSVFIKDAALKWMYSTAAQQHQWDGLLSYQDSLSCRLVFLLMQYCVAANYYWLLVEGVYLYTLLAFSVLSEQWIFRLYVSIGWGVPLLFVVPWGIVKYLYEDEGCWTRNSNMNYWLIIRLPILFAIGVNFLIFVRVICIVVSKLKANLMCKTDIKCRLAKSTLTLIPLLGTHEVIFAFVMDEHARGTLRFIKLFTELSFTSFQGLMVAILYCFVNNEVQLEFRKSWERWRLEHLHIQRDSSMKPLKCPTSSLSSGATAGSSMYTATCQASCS
GLP1R cytotox = cytotoxicity counter-screen for GLP-1 receptor inverse agonists; HEK293 cAMP-luciferase reporter cells, luminescence, 24 h; Potency, µM (titrated, usually from 38.3 µM), most hits filed as inhibitors; 410,000 compounds, 0.13% hits; AID 624418;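 note: loss of luciferase light is scored as toxicity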
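Luminescence readout: signal drop marks cytotoxicity. Plated cells grew 12 h at 37 °C, 5% CO2, received 23 nL compound for 24 h, then got luciferase reagent, read after 12 min at RT.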
GLP-1R inv ag = GLP-1 receptor (human) inverse agonism | P43220 | HEK293 GLP-1R CRE-luciferase, luminescence, 24 h; GLP-1R form is constitutively active | Potency, µM (doses to about 38.3 µM), usual class: inhibitors | 410,000 compounds, 1.6% hits; note: nearly all actives have a fitted effect of over 55% in size
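Assay principle: reduced luminescence from a cAMP-responsive reporter in HEK293 cells co-expressing a constitutively active GLP-1R. Conditions: 24 hr compound incubation, 37 deg C, 5% CO2.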
PTHR1 ag = agonists of human PTHR1 parathyroid hormone receptor; HEK293 GP2 PTHR1 cells, GloSensor cAMP luminescence, 1 h; Potency, µM (titrated, usually from 115 µM), hits mostly activators; 410,000 compounds, 0.075% hits; Q03431; AID 743266; note: nearly all actives have a fitted effect of over 55% in size
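HEK-293-derived GP2 cells expressing PTHR1 and a GloSensor cAMP reporter, 3,000/well, plated overnight, given luciferin plus IBMX (each 0.5 mM as added) for 1 h at 37 °C, then compound for 1 h at 37 °C. Luminescence was read after 15 min at room temperature.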
Hits are given with their value; i = inactive; ? = inconclusive; nt = no result given. An excerpt weighted towards active compounds, which were near 1.7% of everything screened. Calls come from the whole dose curve; as a rule, active = well fitted curve in the direction sought with a large enough effect; inconclusive = small, poorly fitted or top-dose-only effect, or another doubt; inactive = no such curve, though single readings can be large; an effect the other way counts as inactive or inconclusive.

SMILES	GLP1R ag	GLP1R cytotox	GLP-1R inv ag	PTHR1 ag
O=C(NCCCN1CCOCC1)c1ccc2c(c1)N(Cc1ccccc1)C(=O)c1ccccc1S2	i	i	?	i
CSc1ccc(CNC(=O)Cn2nc(N3CCN(c4ccccc4)CC3)ccc2=O)cc1	nt	i	i	i
CN(c1ccccc1)S(=O)(=O)c1cccc(NC(=O)COc2cccc([N+](=O)[O-])c2)c1	i	i	10µM	i
CCOC(=O)c1c(-c2ccccc2)csc1NC(=O)CSc1ccccc1	i	i	?	i
CCOC(=O)c1cnc(SCC(=O)c2ccc(C)cc2)nc1N	i	i	i	i
CCC(CC)C(=O)N1CCN(c2ccccc2)CC1	i	i	i	i
CC(C)CC1NC(=O)N(CC(=O)Nc2ccc(OCc3ccccc3)cc2)C1=O (configuration not stated)	i	i	11µM	i
CCc1ccc(NC(=O)CO/N=C(\C)c2cc3ccccc3o2)cc1	i	i	11.2µM	i
COc1ccccc1NC(=O)Nc1nc(CC(=O)Nc2cc(F)ccc2F)cs1	i	?	5.6µM	i
O=C(O)CC(O)CC(O)/C=C/c1c(C2CC2)nc2ccccc2c1-c1ccc(F)cc1 (configuration not stated)	i	nt	nt	nt
CC(=O)c1ccc(NC(=O)Cn2cc(S(=O)(=O)Cc3cccc(Cl)c3)c3ccccc32)cc1	nt	?	10µM	i
O=C(c1ccccc1)c1sc(N2CCCCCC2)nc1-c1ccccc1	i	i	5.01µM	i
CCOC(=O)c1cnc(SCc2cccc(C)c2)nc1N	?	i	10µM	i
CCN(Cc1nc2cc(Cl)ccc2c(=O)[nH]1)C(=O)COc1ccccc1Cc1ccccc1	i	?	?	i
COc1ccccc1OCCNC(=O)c1cc(C2CC2)nc2c1cnn2C(C)C	i	i	i	i
O=C(CN1C(=O)NC2(CCc3ccccc32)C1=O)c1ccc(Cl)cc1 (configuration not stated)	i	i	?	i
COc1ccc(-c2cccc3c2C2CC3CCN2C(=O)OCc2ccccc2)cc1 (configuration not stated)	i	i	22µM	i
O=C(O)c1cccc(S(=O)(=O)Nc2ccccc2-c2ccccc2)c1	i	i	i	i
Cc1cc(-c2nnco2)c(C)n1-c1ccc(F)cc1	i	i	i	7.08µM
Cc1cc(CN(C)C(=O)c2cc(COc3ccc(C)c(C)c3)on2)on1	i	i	?	i
O=C(CSc1nc2ccccc2nc1Cc1ccc(Cl)cc1)N1CCN(c2ccccc2F)CC1	nt	i	i	i
CCOc1ccc(-c2cc(C(=O)Nc3ccc(C)c(NS(C)(=O)=O)c3)[nH]n2)c(C)c1	i	?	7.1µM	i
CNC(=S)N1CCN(c2nc(-c3cccc(OC)c3)cs2)CC1	i	i	i	i
CC1=C(C(=O)O)N2C(=O)[C@@H](NC(=O)[C@@H](N)c3ccc(O)cc3)[C@@H]2SC1	i	nt	nt	nt
Cc1ccc(NC(=O)Cn2cc3c(n2)CCC(C)C3)cc1C (configuration not stated)	nt	i	i	i
SMILES	GLP1R ag	GLP1R cytotox	GLP-1R inv ag	PTHR1 ag
Cc1cc(NC(=O)CC2CCCC2)ccc1Br	i	i	8.91µM	i
O=C(C(=O)N1CCN(c2cccc(Cl)c2)CC1)c1c[nH]c2ccccc12	i	i	8.91µM	i
Cc1cc(C)c(NC(=O)c2c(C)nn(-c3ccc(F)cc3)c2-n2cccc2)c(C)c1	i	i	?	i
Cc1ccc2[nH]c(C(=O)O)c(NC(=O)CN3CCN(c4cccc(C)c4C)CC3)c2c1	i	i	10µM	i
CC(C)C(NS(=O)(=O)c1c(Cl)cccc1Cl)C(=O)OCC(=O)c1c[nH]c2ccccc12 (configuration not stated)	i	i	?	i
C=C(C)CCC(C)N1CCC(n2nccc2NC(=O)CCOc2ccccc2)CC1 (configuration not stated)	i	i	5.01µM	i
CN(C)S(=O)(=O)c1cccc(N=C2NN=C(c3ccccc3)CS2)c1	i	?	11µM	i

Bioassay records as filed in PubChem.
